Results: the OligoGym collection

biological target: CLN5; assay: pooled miR-30 sensor sort-seq; sequence = guide strand; conditions: shRNA
Further: reference of the scale not given here.

Row | Sequence | sensor-assay potency score (higher = more potent)
1 | TAGCTTGACAATAAGGATCAGG | -0.401
2 | TTTAACTTTATGCACCAAGGAA | -0.689
3 | TATAAAACAAATAGAACTGTTT | -0.137
4 | TTTGGTTGAACATGTTTCCTGA | 0.362
5 | ATGTTCTTGAACTCTGCTCCAA | -1.05
6 | TTATAAAACAAATAGAACTGTT | -0.281
7 | TTCATTGTCCTGTTTCACCCAC | 0.245
8 | TTTCCTTCCAGTGAACATCATC | -0.843
9 | TCTATGTTCTTGAACTCTGCTC | 0.0222
10 | TAATATGCAGCAATTCTGCTGA | 0.18
11 | TTGACAATAAGGATCAGGTTTT | -0.121
12 | TTCAATGTCATCATCACCCTCC | 0.818
13 | TAGGTAAAAACCAATATTCAAA | -1.15

biological target: CLRN3; assay: as above; conditions: shRNA

Row | Sequence | sensor-assay potency score (higher = more potent)
14 | ATTTGGAACAACTCTTCGGAGA | -1.11
15 | TAAAACTGCAAACTTTTTCTTT | -0.472
16 | TTACCATGCTGAATTGTCCAGA | -0.037
17 | TCTAACAGCAATCGTACTGGTG | -0.061
18 | TAAGTGATGAAAATGCTCCCAT | 0.574
19 | TATATTTAGAAGAATGACGAGC | -0.483
20 | TTGTCCAGAGAAGCTAACCAGT | -1.23
21 | TCTCTAACAGCAATCGTACTGG | -0.178
22 | TTTGAATACCACACAGACCAGC | -1.01
23 | TTGAAGCAGAGTCTCTAACAGC | -0.854
24 | TTCAGTATCTCTAAAACTGCAA | -0.132
25 | TAAAGCATTTGGAACAACTCTT | 0.169

biological target: CMAS; assay: as above; conditions: shRNA

Row | Sequence | sensor-assay potency score (higher = more potent)
26 | TTTAGCTGGATTTAAATTCAGA | -0.846
27 | TTCGATGAACTTGTGCACCAAA | -0.973
28 | TACATTTGCAAATGTATCCAAC | -0.636
29 | TAGTGAGGTAGAGCTGTCTTTT | -0.742
30 | TTCATCTACAACTGCTAGCTTG | -0.562
31 | TAGAGCTGTCTTTTGAAACTTC | 0.56
32 | TATATATATATCACAAACCAAA | -1.7
33 | TCATCTACAACTGCTAGCTTGT | -0.405
34 | TACAACTGCTAGCTTGTCTGAT | -0.274
35 | TTCTTTAATAAACTTATCCCAA | -0.589
36 | TTTCACTCCATCGAAACTGATG | -0.871
37 | TTTGAAACTTCAGAACTTCTTC | 0.8

biological target: CMIP; assay: as above; conditions: shRNA

Row | Sequence | sensor-assay potency score (higher = more potent)
38 | TTGCTGAGAAAGGTCCGCGGGT | -0.793
39 | TAAACTGCAGAGACTCTTCATG | 0.214
40 | TTCAAGACAACTTCCCAGCGGC | -0.119
